The values below come from PubChem BioAssay (NCI).

Compounds without any hit were thinned out: in the full panel of roughly 83,000, 20% have a hit.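 Each cell line was grown in a 96-well plate and treated with one concentration of compound for 48 hours. Values below 10 were considered active.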 Values without a mark were called inactive. Activity calls are given as the source filed them.

Some test systems named below: NCI-H23 lung; NCI-H226 lung; NCI-H322M lung; HOP-62 NSCLC; NCI-H460 lung; HOP-92 NSCLC; NCI-H522 lung; A549/ATCC NSCLC; 786-0 renal; COLO 205 colon; DU-145 prostate; K-562 leukemia; MALME-3M melanoma; MDA-MB-231 breast; RXF 393 renal; SF-268 CNS; SF-295 CNS; SF-539 CNS; M14 melanoma.
What all share (test): NCI-60 one-dose screen, 48 h (100 = growth as untreated, 0 = no growth, -100 = all killed)
Common to all, as to settings: 10 µM unless noted

As to `COc1ccc(C2NC3=C(CCCC3)C(C#N)(C#N)C2(C#N)C#N)cc1` (stereo not drawn), the growth in the experiment on NCI-H23 lung was 91.4%; in the experiment with NCI-H226 lung it was 97%; in the experiment on NCI-H322M lung it was 109%; in the experiment with HOP-62 NSCLC, 94.6%; with NCI-H460 lung, 97.6%; with HOP-92 NSCLC, 103%. Also, the growth in the experiment with NCI-H522 lung was 23.8%; in the experiment on A549/ATCC NSCLC, 106%; in the experiment with 786-0 renal it was 88.1%; in the experiment with COLO 205 colon, 11.8%; in the experiment on DU-145 prostate, 94.2%; in the experiment with K-562 leukemia, 12.5%. In addition, the growth is 71.6% in the experiment with MALME-3M melanoma; 70.1% in the experiment on MDA-MB-231 breast; 93.8% in the experiment with RXF 393 renal; 97.8% in the experiment with SF-268 CNS; 99.7% in the experiment on SF-295 CNS; 101% in the experiment on SF-539 CNS. The growth with M14 melanoma is 90.7%.
For `CC1CCN(C(=O)CSc2nc3sc4c(c3c(=O)[nH]2)CCCC4)CC1`, the growth in the experiment with NCI-H23 lung was 113%; in the experiment with NCI-H226 lung, 100%; in the experiment with NCI-H322M lung, 104%; in the experiment on HOP-62 NSCLC it was 103%; with NCI-H460 lung, 120%; in the experiment on HOP-92 NSCLC, 88.2%. The growth in the experiment on NCI-H522 lung is 89.9%; in the experiment with A549/ATCC NSCLC, 106%; in the experiment on 786-0 renal, 110%; with COLO 205 colon, 112%; in the experiment with DU-145 prostate, 101%; with K-562 leukemia, 86.1%. Moreover, the growth in the experiment with MALME-3M melanoma was 109%; with MDA-MB-231 breast, 105%; in the experiment on RXF 393 renal, 117%; in the experiment with SF-268 CNS it was 113%; in the experiment on SF-295 CNS it was 88.4%; in the experiment on SF-539 CNS, 98.2%. For the same compound, the growth in the experiment on M14 melanoma was 109%.
Turning to `NC(N)=NC(N)=Nc1ccccc1-c1ccccc1`, the growth with NCI-H23 lung was 100%; with NCI-H226 lung it was 111%; with NCI-H322M lung it was 105%; with HOP-62 NSCLC it was 115%; with NCI-H460 lung it was 105%; in the experiment with HOP-92 NSCLC, 109%. In addition, the growth was 106% with NCI-H522 lung; 105% in the experiment with A549/ATCC NSCLC; 106% in the experiment on 786-0 renal; 125% in the experiment on COLO 205 colon; 114% with DU-145 prostate; 104% with K-562 leukemia. Also, the growth in the experiment with MALME-3M melanoma is 110%; with MDA-MB-231 breast, 116%; with RXF 393 renal, 112%; with SF-268 CNS it was 113%; in the experiment with SF-295 CNS, 113%; in the experiment with SF-539 CNS it was 110%. Also, the growth with M14 melanoma was 108%.
As for `O=C1CCC/C=C\C[C@H]2C=CC(=O)/C2=C/C[C@H](C/C=C\CC(F)(F)F)O1`, the growth in the experiment with NCI-H23 lung is -8.61% (active); in the experiment on NCI-H226 lung, 8.07% (active); with NCI-H322M lung it was 17.5%; in the experiment with HOP-62 NSCLC it was -11.7% (active); in the experiment with NCI-H460 lung, -30.5% (active); in the experiment on HOP-92 NSCLC, -24.4% (active). Moreover, the growth in the experiment on NCI-H522 lung was -50.8% (active); with A549/ATCC NSCLC, 1.72% (active); in the experiment on 786-0 renal it was -73.9% (active); in the experiment with COLO 205 colon it was -44.4% (active); in the experiment on DU-145 prostate, -3.69% (active); in the experiment with K-562 leukemia, 3.68% (active). The growth with MALME-3M melanoma was -12% (active); in the experiment with MDA-MB-231 breast, 17.7%; in the experiment with RXF 393 renal, -85.4% (active); with SF-268 CNS, -1.48% (active); in the experiment with SF-295 CNS, -19.7% (active); in the experiment with SF-539 CNS, -40.1% (active). Also, the growth with M14 melanoma was -15.2% (active).
As for `CC/C=C\C[C@H]1C/C=C2/C(=O)C(Cl)=C[C@@H]2C/C=C\CCCC(=O)O1`, the growth with NCI-H23 lung is -34.1% (active); with NCI-H226 lung, -11% (active); with NCI-H322M lung it was 0.0936% (active); in the experiment with HOP-62 NSCLC, -14.8% (active); in the experiment on NCI-H460 lung, -43% (active); in the experiment with HOP-92 NSCLC, -56.8% (active). The growth in the experiment on NCI-H522 lung is -60.6% (active); in the experiment on A549/ATCC NSCLC it was -9.19% (active); with 786-0 renal, -80.7% (active); in the experiment with COLO 205 colon it was -59.9% (active); in the experiment with DU-145 prostate, -91% (active); in the experiment with K-562 leukemia, -11.6% (active). For the same compound, the growth in the experiment on MALME-3M melanoma is -42.6% (active); with MDA-MB-231 breast it was -13% (active); in the experiment on RXF 393 renal, -90.1% (active); with SF-268 CNS, -55.4% (active); in the experiment with SF-295 CNS, -63% (active); with SF-539 CNS it was -72.6% (active). Further, in the experiment on M14 melanoma, the growth was -47.1% (active).
As to `CC(=O)Nc1ccc2c(c1)/C(=C\C=C/c1ccc([N+](C)(C)C)cc1)c1ccccc1-2`, the growth in the experiment on NCI-H23 lung is 54.5%; in the experiment on NCI-H226 lung, 57.9%; in the experiment on NCI-H322M lung it was 50.1%; in the experiment on HOP-62 NSCLC it was 18.4%; in the experiment with NCI-H460 lung, 73.4%; in the experiment with HOP-92 NSCLC it was 52%. Also, the growth was 18.1% with NCI-H522 lung; 43.2% in the experiment on A549/ATCC NSCLC; 55.4% in the experiment with 786-0 renal; 58.1% in the experiment on COLO 205 colon; 73% with DU-145 prostate; 49.5% with K-562 leukemia. Further, the growth in the experiment on MALME-3M melanoma is 86.5%; in the experiment on MDA-MB-231 breast it was 63.7%; in the experiment with RXF 393 renal it was 99.1%; in the experiment with SF-268 CNS it was 48.6%; in the experiment on SF-295 CNS, 46.5%; with SF-539 CNS it was 42.4%. Further, the growth with M14 melanoma is 71.5%.
`O=S=Nc1ccc([N+](=O)[O-])cc1`: the growth with NCI-H23 lung is 95%; with NCI-H226 lung, 108%; with NCI-H322M lung it was 95%; with HOP-62 NSCLC, 89.6%; with NCI-H460 lung, 102%; with HOP-92 NSCLC, 107%. Also, the growth with NCI-H522 lung is 81.5%; with A549/ATCC NSCLC it was 78.8%; in the experiment on 786-0 renal, 92.1%; in the experiment with COLO 205 colon, 106%; with DU-145 prostate, 84.8%; in the experiment with K-562 leukemia it was 75.6%. Moreover, the growth with MALME-3M melanoma is 96.8%; with MDA-MB-231 breast it was 95.4%; with RXF 393 renal it was 111%; in the experiment on SF-268 CNS, 91.8%; with SF-295 CNS it was 98.9%; in the experiment on SF-539 CNS, 95.4%. Also, the growth in the experiment with M14 melanoma was 94%.
